Measured values taken from ChEMBL document CHEMBL1961873, “Compounds: GSK PKIS; Assays: Nanosyn kinase panel” (2012).

Assays:
[1] = target: Sphingosine kinase 1 (Homo sapiens) (UniProt Q9NYA1); conditions: at 1 µM;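 also: mean SPHK1 inhibition value reported from the GSK PKIS kinase panel screen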
[2] = target: T1, Sphingosine kinase 2 (Homo sapiens) (UniProt Q9NRA0); conditions: at 0.1 µM
T1 sequence (whole entry): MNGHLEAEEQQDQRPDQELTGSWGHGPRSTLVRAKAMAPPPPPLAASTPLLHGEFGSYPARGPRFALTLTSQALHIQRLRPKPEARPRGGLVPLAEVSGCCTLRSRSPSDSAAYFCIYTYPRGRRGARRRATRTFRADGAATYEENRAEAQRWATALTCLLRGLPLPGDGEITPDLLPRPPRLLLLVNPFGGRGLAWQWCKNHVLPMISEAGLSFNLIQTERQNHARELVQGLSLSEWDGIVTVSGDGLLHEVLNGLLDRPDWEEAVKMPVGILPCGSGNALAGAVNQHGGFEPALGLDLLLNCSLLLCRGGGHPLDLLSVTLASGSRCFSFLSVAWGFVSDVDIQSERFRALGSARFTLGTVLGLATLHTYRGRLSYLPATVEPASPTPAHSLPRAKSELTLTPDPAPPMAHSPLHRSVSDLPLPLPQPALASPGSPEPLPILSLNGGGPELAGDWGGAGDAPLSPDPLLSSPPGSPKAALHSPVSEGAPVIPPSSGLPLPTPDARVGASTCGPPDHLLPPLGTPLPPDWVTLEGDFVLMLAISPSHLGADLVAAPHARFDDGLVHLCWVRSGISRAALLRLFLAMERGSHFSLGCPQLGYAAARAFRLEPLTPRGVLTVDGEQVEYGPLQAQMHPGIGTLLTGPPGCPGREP

[3] = target: T1, Sphingosine kinase 2 (Homo sapiens); conditions: at 1 µM
[4] = target: Casein kinase II subunit alpha (Homo sapiens) (UniProt P68400); conditions: at 0.1 µM
[5] = target: Casein kinase II subunit alpha (Homo sapiens) (UniProt P68400); conditions: at 1 µM
[6] = target: T2, Inhibitor of nuclear factor kappa-B kinase subunit alpha (Homo sapiens) (UniProt O15111); conditions: at 0.1 µM
T2 sequence (whole entry): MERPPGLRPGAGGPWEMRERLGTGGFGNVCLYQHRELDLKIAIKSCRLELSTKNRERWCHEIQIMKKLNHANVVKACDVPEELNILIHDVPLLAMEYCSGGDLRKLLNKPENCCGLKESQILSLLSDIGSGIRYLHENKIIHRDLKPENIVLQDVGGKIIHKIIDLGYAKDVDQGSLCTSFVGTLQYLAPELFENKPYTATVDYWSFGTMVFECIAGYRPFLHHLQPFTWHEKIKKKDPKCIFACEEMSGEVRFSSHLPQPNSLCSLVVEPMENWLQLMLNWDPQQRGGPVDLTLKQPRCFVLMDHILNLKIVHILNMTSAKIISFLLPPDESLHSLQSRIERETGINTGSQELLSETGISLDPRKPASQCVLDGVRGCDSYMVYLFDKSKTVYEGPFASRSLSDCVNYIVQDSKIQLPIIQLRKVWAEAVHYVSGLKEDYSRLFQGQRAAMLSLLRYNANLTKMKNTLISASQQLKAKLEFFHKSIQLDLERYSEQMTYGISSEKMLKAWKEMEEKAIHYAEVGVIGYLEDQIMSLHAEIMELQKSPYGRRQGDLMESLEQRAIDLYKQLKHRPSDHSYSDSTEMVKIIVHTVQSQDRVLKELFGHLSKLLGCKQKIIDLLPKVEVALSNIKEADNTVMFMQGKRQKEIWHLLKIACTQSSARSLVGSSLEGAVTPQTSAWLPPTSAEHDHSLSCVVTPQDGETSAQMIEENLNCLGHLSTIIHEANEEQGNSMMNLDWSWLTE

[7] = target: T2, Inhibitor of nuclear factor kappa-B kinase subunit alpha (Homo sapiens); conditions: at 1 µM
[8] = target: T3, Inhibitor of nuclear factor kappa-B kinase subunit beta (Homo sapiens) (UniProt O14920); conditions: at 0.1 µM
T3 sequence (whole entry): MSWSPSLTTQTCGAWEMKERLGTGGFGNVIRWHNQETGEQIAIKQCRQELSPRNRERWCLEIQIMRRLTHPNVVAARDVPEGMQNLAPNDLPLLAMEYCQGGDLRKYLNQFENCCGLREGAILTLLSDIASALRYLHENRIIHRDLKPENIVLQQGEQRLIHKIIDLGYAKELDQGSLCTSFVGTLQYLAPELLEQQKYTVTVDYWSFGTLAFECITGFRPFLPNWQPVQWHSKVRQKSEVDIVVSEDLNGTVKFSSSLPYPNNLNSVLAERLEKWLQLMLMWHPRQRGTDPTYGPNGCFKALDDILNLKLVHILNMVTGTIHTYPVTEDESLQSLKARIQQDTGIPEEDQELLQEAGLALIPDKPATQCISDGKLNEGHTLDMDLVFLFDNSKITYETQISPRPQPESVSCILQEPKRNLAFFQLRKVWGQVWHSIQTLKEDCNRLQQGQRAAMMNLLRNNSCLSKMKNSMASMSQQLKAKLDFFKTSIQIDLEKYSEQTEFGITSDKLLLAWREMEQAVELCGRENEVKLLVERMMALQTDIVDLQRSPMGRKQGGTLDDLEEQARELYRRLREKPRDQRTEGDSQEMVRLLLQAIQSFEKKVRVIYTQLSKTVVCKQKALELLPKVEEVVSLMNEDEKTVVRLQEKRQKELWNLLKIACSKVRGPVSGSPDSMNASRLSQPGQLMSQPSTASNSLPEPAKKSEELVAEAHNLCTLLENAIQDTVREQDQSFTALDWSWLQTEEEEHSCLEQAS

[9] = target: T3, Inhibitor of nuclear factor kappa-B kinase subunit beta (Homo sapiens); conditions: at 1 µM
[10] = target: T4, Inhibitor of nuclear factor kappa-B kinase subunit epsilon (Homo sapiens) (UniProt Q14164); conditions: at 0.1 µM
T4 sequence (whole entry): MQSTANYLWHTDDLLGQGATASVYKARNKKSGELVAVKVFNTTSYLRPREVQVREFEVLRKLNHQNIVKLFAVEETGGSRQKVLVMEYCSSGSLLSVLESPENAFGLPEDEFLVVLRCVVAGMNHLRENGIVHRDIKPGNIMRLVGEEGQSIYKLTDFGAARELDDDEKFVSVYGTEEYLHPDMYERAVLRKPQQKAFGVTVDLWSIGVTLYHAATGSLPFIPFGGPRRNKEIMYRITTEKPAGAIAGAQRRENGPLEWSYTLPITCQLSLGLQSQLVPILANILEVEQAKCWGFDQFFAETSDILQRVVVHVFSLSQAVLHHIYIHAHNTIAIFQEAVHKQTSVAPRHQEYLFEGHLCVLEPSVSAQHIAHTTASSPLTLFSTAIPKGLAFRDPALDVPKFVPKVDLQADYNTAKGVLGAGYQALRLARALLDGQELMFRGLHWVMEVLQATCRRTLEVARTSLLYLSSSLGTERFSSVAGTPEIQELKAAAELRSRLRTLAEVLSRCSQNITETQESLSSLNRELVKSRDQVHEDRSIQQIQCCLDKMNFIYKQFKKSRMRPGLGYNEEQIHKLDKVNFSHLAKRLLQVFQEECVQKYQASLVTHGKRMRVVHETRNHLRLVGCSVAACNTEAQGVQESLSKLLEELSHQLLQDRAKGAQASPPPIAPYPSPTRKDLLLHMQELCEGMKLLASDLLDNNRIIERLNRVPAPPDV

[11] = target: T4, Inhibitor of nuclear factor kappa-B kinase subunit epsilon (Homo sapiens); conditions: at 1 µM
[12] = target: T5, Serine/threonine-protein kinase Nek1 (Homo sapiens) (UniProt Q96PY6); conditions: at 0.1 µM
T5 sequence (whole entry): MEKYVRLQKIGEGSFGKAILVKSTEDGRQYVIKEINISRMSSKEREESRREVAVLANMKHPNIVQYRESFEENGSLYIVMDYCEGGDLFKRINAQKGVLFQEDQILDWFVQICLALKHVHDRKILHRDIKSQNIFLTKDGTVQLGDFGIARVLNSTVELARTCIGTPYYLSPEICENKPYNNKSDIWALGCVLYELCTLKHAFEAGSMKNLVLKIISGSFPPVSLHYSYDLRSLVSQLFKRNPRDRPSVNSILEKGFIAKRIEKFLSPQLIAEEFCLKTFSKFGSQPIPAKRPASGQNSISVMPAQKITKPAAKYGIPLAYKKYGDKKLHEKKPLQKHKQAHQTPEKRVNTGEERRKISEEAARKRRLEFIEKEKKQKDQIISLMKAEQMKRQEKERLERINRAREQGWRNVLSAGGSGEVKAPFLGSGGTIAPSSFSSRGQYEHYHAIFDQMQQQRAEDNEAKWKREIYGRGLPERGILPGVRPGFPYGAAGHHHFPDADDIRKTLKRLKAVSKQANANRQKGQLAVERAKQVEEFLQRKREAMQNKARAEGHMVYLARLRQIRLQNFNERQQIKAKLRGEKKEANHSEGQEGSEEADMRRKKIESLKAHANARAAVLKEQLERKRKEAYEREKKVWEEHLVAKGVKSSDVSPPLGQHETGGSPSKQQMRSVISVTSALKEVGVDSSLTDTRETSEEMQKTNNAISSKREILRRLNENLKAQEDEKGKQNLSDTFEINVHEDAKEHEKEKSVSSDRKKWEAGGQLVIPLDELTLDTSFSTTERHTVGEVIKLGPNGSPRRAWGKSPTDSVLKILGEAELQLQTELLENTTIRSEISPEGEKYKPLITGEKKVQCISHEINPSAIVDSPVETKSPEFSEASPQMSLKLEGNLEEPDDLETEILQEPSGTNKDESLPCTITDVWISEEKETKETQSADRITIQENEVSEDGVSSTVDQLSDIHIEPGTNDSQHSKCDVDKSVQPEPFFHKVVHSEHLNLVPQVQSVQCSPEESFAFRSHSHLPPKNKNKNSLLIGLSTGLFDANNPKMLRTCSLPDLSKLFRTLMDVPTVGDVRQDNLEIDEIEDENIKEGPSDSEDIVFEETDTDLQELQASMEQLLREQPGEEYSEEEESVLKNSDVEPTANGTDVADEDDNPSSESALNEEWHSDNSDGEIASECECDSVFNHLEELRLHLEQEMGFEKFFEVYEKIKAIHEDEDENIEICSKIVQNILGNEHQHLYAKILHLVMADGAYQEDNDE

[13] = target: T5, Serine/threonine-protein kinase Nek1 (Homo sapiens); conditions: at 1 µM
[14] = target: T6, Serine/threonine-protein kinase Nek2 (Homo sapiens) (UniProt P51955); conditions: at 0.1 µM
T6 sequence (whole entry): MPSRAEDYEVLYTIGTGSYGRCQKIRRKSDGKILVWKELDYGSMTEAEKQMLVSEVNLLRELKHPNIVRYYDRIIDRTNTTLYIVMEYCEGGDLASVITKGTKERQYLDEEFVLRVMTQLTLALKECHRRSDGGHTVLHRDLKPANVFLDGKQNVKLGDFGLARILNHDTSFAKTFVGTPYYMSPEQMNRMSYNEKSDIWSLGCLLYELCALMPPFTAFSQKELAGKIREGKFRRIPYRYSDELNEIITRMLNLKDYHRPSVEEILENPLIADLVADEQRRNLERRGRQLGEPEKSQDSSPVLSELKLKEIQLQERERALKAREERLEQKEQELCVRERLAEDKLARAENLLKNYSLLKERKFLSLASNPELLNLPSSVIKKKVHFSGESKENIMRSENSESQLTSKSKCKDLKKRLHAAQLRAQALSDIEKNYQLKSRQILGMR

[15] = target: T6, Serine/threonine-protein kinase Nek2 (Homo sapiens); conditions: at 1 µM
[16] = target: Serine/threonine-protein kinase Nek6 (Homo sapiens) (UniProt Q9HC98); conditions: at 0.1 µM
[17] = target: Serine/threonine-protein kinase Nek6 (Homo sapiens) (UniProt Q9HC98); conditions: at 1 µM
[18] = target: Serine/threonine-protein kinase Nek7 (Homo sapiens) (UniProt Q8TDX7); conditions: at 0.1 µM
[19] = target: Serine/threonine-protein kinase Nek7 (Homo sapiens) (UniProt Q8TDX7); conditions: at 1 µM
[20] = target: T7, Serine/threonine-protein kinase Nek9 (Homo sapiens) (UniProt Q8TD19); conditions: at 0.1 µM;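 also: reported value is the mean percent inhibition of NEK9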
T7 sequence (whole entry): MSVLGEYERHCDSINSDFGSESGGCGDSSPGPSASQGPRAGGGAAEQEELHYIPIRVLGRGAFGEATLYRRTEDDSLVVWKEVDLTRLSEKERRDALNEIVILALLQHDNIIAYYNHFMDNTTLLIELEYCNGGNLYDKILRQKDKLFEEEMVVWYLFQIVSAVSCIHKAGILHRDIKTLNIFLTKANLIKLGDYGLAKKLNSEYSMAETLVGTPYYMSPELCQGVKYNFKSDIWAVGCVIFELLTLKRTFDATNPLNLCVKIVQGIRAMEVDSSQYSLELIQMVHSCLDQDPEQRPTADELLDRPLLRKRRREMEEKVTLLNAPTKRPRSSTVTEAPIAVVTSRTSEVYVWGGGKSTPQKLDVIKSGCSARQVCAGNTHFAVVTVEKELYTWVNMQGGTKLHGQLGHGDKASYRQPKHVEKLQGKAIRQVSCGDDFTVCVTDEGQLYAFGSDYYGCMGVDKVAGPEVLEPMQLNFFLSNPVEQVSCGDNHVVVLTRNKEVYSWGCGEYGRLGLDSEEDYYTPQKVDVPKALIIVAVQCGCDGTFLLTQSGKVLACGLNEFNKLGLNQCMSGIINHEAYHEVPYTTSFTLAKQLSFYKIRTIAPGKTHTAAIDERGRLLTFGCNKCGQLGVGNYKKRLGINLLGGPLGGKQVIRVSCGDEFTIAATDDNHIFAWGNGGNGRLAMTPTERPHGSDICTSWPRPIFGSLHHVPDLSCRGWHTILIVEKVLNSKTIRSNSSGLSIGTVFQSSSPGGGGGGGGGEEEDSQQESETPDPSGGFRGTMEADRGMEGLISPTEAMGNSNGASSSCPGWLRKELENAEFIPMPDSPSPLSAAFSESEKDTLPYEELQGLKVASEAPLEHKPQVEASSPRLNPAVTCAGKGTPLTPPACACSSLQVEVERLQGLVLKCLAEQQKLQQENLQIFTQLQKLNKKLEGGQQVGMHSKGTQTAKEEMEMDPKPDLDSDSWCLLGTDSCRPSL

Chain of Casein kinase II subunit alpha (Homo sapiens) (P68400 whole entry, looked up): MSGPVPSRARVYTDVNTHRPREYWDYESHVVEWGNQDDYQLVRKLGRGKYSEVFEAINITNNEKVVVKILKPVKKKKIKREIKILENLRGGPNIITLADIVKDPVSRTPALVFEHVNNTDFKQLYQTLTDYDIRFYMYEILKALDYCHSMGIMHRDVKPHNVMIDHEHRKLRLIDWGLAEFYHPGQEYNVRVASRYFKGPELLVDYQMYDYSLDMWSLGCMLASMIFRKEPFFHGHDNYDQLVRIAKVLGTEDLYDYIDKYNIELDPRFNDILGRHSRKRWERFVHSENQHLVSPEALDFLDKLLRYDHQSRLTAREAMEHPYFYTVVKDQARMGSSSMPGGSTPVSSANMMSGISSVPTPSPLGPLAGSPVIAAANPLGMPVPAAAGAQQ
Chain of Serine/threonine-protein kinase Nek7 (Homo sapiens) (Q8TDX7 whole entry, looked up): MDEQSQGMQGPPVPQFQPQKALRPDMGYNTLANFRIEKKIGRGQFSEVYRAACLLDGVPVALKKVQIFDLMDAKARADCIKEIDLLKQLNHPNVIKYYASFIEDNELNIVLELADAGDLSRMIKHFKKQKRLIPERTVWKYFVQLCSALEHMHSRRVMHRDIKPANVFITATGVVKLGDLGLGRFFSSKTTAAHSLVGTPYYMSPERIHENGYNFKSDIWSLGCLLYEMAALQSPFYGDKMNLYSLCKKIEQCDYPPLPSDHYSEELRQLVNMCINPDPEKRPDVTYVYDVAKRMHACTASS
Chain of Serine/threonine-protein kinase Nek6 (Homo sapiens) (Q9HC98 whole entry): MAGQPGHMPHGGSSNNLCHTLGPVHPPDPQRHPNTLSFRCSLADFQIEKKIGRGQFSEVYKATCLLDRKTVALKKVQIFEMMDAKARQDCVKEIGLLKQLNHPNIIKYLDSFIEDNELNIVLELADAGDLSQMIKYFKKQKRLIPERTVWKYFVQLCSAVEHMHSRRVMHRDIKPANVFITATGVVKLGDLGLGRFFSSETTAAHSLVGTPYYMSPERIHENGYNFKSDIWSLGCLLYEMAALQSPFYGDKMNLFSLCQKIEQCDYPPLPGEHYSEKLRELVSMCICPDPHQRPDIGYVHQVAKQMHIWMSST
Chain of Sphingosine kinase 1 (Homo sapiens) (Q9NYA1 whole entry): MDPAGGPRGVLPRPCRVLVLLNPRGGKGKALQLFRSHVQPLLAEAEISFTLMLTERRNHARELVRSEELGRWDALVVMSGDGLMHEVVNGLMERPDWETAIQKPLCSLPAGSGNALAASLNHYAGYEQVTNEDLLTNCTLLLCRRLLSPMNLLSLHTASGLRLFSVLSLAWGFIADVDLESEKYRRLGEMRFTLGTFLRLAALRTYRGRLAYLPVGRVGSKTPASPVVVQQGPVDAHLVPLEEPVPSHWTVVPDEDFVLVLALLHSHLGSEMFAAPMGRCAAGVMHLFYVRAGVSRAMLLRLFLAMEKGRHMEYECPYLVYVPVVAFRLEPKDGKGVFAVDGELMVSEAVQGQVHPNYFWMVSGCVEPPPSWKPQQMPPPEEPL

## COc1cc2ncn(-c3cc(OCc4cccs4)c(C(N)=O)s3)c2cc1OC
[1]
  inhibition: -0.69%
[2]
  inhibition: 0.11%
[3]
  inhibition: -0.11%
[4]
  inhibition: 5.63%
[5]
  inhibition: 20.8%
[6]
  inhibition: 3.56%
[7]
  inhibition: 4.87%
[8]
  inhibition: 3.09%
[9]
  inhibition: 6.07%
[10]
  inhibition: 7.67%
[11]
  inhibition: 7.71%
[12]
  inhibition: 3.32%
[13]
  inhibition: 7.88%
[14]
  inhibition: 4.6%
[15]
  inhibition: 15.3%
[16]
  inhibition: 3.67%
[17]
  inhibition: 6.02%
[18]
  inhibition: 1.64%
[19]
  inhibition: 2.38%
[20]
  inhibition: 5.68%
